Test results taken from PubChem BioAssay (NCI).
Compounds without any hit were thinned out: in the full panel of roughly 83,000, 20% have a hit.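 Assay: single dose, 48 h. Readout: percent growth (0 = no net growth; negative = cell death). Active: <10.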 Unmarked numbers belong to inactive results. Calls of active or inactive are those of the source.

Test system: RXF 393 renal
Assay: NCI-60 one-dose screen, 48 h (100 = growth as untreated, 0 = no growth, -100 = all killed)
Conditions: 10 µM unless noted

| SMILES | growth |
| --- | --- |
| CC(C)C1=NOC(=O)C1=Cc1cn(-c2ccccc2)nc1-c1ccccc1 | 70.3% |
| CCN(CC)CCCNCc1cc(-c2ccccc2)nc2ccccc12 | 77.8% |
| CCOC(=O)CCC[P+](c1ccccc1)(c1ccccc1)c1ccccc1 | 108% |
| Cc1cccc(C[C@H](NC(=O)Nc2ccc(Cl)cc2F)C(=O)N[C@@H]2C(=O)N3C[C@H](O)C[C@H]3C(=O)N3CCN(C)C[C@H]3C(=O)N[C@@H](C)C(=O)N3C[C@H](C)C[C@H]3C(=O)O[C@H]2C)c1 | 81.7% |
| COc1cc(C)cc2oc3oc(=O)c(C(=O)c4cc5cc(Br)ccc5o4)cc3c(=O)c12 | 116% |
| COc1ccc(CC(C#N)c2ccc(Cl)cc2)cc1 (stereo not drawn) | 92.1% |
| Clc1ccc(/C=N/Nc2nc3ccccc3s2)c(Cl)c1 | 114% |
| Nc1nc(SCc2cccc([N+](=O)[O-])c2)c2[nH]cnc2n1 | 73.6% |
| COC(=O)[C@]12CCC(C)(C)C[C@H]1C1=CC[C@@H]3[C@@]4(C)C/C(=C/c5cccnc5)C(=O)C(C)(C)[C@@H]4CC[C@@]3(C)[C@]1(C)CC2 | -76.5% [100 µM] (active) |
| Cn1cc(-c2nnc(-c3cn(C)c4ncccc34)o2)c2ccccc21 | 10% |
| Cc1ccc(C2=C/C(=C/c3ccc(Br)cc3)C(=O)N2CCc2ccc(S(N)(=O)=O)cc2)cc1 | 90% |
| COc1ccc2nc3cc(Cl)ccc3c(Nc3ccc(O)cc3)c2c1 | 83.2% |
| CCCCN(CC)CC(CC)Nc1cc(OC)cc2cccnc12 (stereo not drawn) | 122% |
